# Source: PubChem (National Center for Advancing Translational Sciences (NCATS))
# A selection: hits, their analogues and other compounds. The true share with any hit is near 1.8%.
# GLP-1R inv ag: qHTS of GLP-1 Receptor Inverse Agonists (Inhibition Mode); HEK293 GLP-1R CRE-luciferase, luminescence, 24 h; GLP-1R form is constitutively active; Potency, µM (series often up to 38.3 µM), inactives show top-dose activity change, negative = inhibition, hits mostly inhibitors; actives 1.6% (n = 410,000); note: potency is the fitted concentration of half-maximal effect; % is set by controls: 0 for no effect and ±100 for the full control effect; nearly all actives have a fitted effect of over 55% in size
#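 Inverse agonists were sought by their lowering of basal cAMP reporter luciferase output in HEK293 cells stably carrying constitutively active human GLP-1R, after 24 h compound treatment.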
# TRPML1 inh: qHTS for Inhibitors of the Human Mucolipin Transient Receptor Potential 1 (TRPML1); TRPML1-inducible cells, Ca2+ dye fluorescence, FDSS; stronger effect = lower value; inhibition of EC80 agonist-evoked calcium signal; activity change, negative = inhibition, % (concentration not given with the values); actives 0.02% (n = 390,000); AID 624415, 2012; in the data active = activity change below about -50%; inconclusive = between about -30% and that limit;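 note: stimulus is agonist 54-4 at its EC80 concentration; % is set by controls: 0 for no effect and ±100 for the full control effect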
# Target sequence (Q9GZU1 whole entry, looked up): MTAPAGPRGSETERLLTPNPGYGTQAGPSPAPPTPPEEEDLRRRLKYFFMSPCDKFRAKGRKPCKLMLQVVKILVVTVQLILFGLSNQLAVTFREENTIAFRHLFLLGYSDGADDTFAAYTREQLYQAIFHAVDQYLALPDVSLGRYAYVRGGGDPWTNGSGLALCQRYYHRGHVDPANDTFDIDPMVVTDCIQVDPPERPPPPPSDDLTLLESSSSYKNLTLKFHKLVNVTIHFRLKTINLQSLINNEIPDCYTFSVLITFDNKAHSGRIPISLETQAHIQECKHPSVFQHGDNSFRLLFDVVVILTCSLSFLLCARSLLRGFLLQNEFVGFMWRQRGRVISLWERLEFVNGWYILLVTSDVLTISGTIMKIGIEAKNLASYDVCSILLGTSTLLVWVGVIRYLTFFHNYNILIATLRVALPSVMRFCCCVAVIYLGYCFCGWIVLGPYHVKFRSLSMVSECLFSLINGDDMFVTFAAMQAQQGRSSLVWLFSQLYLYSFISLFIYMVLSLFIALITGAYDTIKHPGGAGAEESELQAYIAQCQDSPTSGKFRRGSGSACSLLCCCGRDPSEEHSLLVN
#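 Calcium fluorescence in TRPML1-DL cells induced overnight with Tet: a 110 s read after compound pin addition, then a 110 s antagonist read after challenge with 54-4 at 4 uM final (EC80).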
# GLP1R cytotox: qHTS of GLP-1 Receptor Inverse Agonists: Cytotox Screen. HEK293 cAMP-luciferase reporter cells, luminescence, 24 h. Potency, µM (highest dose often 38.3 µM), for inactives: at the highest dose activity change, negative = inhibition, hits mostly inhibitors. actives 0.13% (n = 410,000). AID 624418, 2012;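 note: loss of luciferase light is scored as toxicity; potency is the fitted concentration of half-maximal effect; % is set by controls: 0 for no effect and ±100 for the full control effect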
#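 Luminescence readout: signal drop marks cytotoxicity. Plated cells grew 12 h at 37 °C, 5% CO2, received 23 nL compound for 24 h, then got luciferase reagent, read after 12 min at RT.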
# GLP1R ag: qHTS of GLP-1 Receptor Agonists; Glucagon-like peptide 1 receptor (Homo sapiens), P43220; HEK293 GLP-1R CRE-luciferase, luminescence, 4-6 h; cells express a hypersensitive GLP-1R form; Potency, µM (top dose mostly 45.6 µM), without a hit: top-dose activation, hits mostly activators; actives 0.007% (n = 380,000); AID 624172, 2012; note: potency is the fitted concentration of half-maximal effect; % of control where 0% means no effect
# TRPML1 agonist: qHTS for Agonists of the Human Mucolipin Transient Receptor Potential 1 (TRPML1); activation, % (no concentration beside the values); actives 0.12% (n = 410,000); TRPML1-expressing cells, Ca2+ dye fluorescence, FDSS; Mucolipin-1 (Homo sapiens), Q9GZU1; in the data active = activation above about 50%; inconclusive = mostly about 30% to 49%; note: 0% is about no effect
#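 Agonist activity was taken from a 110 s kinetic Ca2+ dye read on the FDSS after pinning compounds onto TRPML1-DL cells. The cells were seeded at 1,500/well with Tet inducer, incubated about 16 h, then dye-loaded at room temperature.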
# * marks the source's active call; other numbers are inactive results; ? = inconclusive; / = no result given. Unless noted, calls come from the whole dose curve; as a rule, active = well fitted curve in the direction sought with a large enough effect; inconclusive = small, poorly fitted or top-dose-only effect, or another doubt; inactive = no such curve, though single readings can be large; an effect the other way counts as inactive or inconclusive.
SMILES,GLP-1R inv ag,TRPML1 inh,GLP1R cytotox,GLP1R ag,TRPML1 agonist
O=C(Nc1ccc2nc(SCC(=O)N3CCc4ccccc43)sc2c1)c1ccccc1,-26.7%,-8.0,-14.5%,/,0.7
CC(C)NS(=O)(=O)c1ccc2nc(NC(=O)c3cncc(Br)c3)sc2c1,5.5%,-17.4,0.0%,/,-0.2
CCN(CC)CCCN=Cc1c(O)n(Cc2ccccc2)c(=O)c2ccccc12,12.6µM*,-6.4,-9.7%,14.2%,0.3
Cc1ccc(CCNC(=O)CCSCc2ccccc2Cl)cc1,?,21.7,1.7%,/,3.9
C[N+](C)(CCCCCC[N+](C)(C)C1c2ccccc2-c2ccccc21)C1c2ccccc2-c2ccccc21,/,/,/,-4.7%,/
O=C(c1ccccc1)c1c[nH]c(C(=O)NNc2ccccc2)c1,2.51µM*,-4.4,12.2%,5.5%,0.0
OCC1(Cc2ccccc2F)CCCN(CC2CCCCC2)C1 (configuration not stated),?,9.6,-16.8%,23.8%,-0.7
COc1ccc(C(=O)Nc2ccc3nc(SCC(=O)N(C)c4ccccc4)sc3c2)cc1,?,2.1,-19.2%,/,0.1
COc1ccc(NC(=O)c2ccc(CN3CCc4ccccc4C3)cc2)c(OC)c1,?,7.6,-3.2%,-6.1%,1.7
Cc1ccc(NC(=O)CSc2nc3ccccc3nc2Cc2ccccc2)c(C)c1,-4.5%,0.8,-10.1%,10.1%,0.3
COc1ccc(OCC(O)Cn2c(=N)n(Cc3ccccc3)c3ccccc32)cc1 (configuration not stated),?,76.5,7.94µM*,-19.9%,1.4
Cc1cccc(C)c1N(CCCc1cccnc1)C(=O)[C@@H](C)N,/,/,/,2.7%,/
CCC(Oc1ccc(F)cc1)C(=O)Nc1nc(-c2ccc(F)cc2)ns1 (configuration not stated),10µM*,-8.4,-23.7%,/,1.8
CN[C@H]1C[C@H]2c3[nH]c4ccc(-c5ccc(OC)cc5)cc4c3CCN2C(=O)[C@H]1[C@H](C)O,5.62µM*,0.1,?,-4.5%,4.6
CC(C)n1c(NCc2cc(Cl)ccc2O)nc2ccccc21,10µM*,5.5,12.7%,16.2%,-0.5
CCOC(=O)N(C)[C@H]1C[C@H]2c3[nH]c4ccccc4c3CCN2C[C@H]1[C@H](C)O,-5.4%,/,112.8%,0.9%,0.3
O=C(Nc1cccc2ccccc12)OC1C=CS(=O)(=O)C1 (configuration not stated),10µM*,7.3,-20.2%,-3.8%,-0.2
CCCc1ccc(S(=O)(=O)N2CCN(C(C)C(=O)NCc3ccc(OC)cc3)CC2)cc1 (configuration not stated),10µM*,1.5,-6.4%,-2.1%,2.2
CC(C)CC1NC(=S)N(Cc2ccccc2)C1=O (configuration not stated),2.82µM*,0.2,-22.0%,-2.0%,-1.4
CCOC(=O)c1cnn(-c2ccc(Cl)cc2)c1C1CCN(C(=O)OC(C)(C)C)CC1,10µM*,-15.0,14.8%,-3.0%,0.4
COc1cccc(/C=C/c2nccc3ccccc23)c1OC,/,/,/,/,-0.7
O=C(COC(=O)CNC(=O)C1CCCCC1)NC1CCCC1,/,/,/,/,-0.5
COc1ccc(CCn2c(N)cc(=O)[nH]c2=O)cc1OC,0.0%,3.0,17.4%,8.5%,-0.2
COc1cccc(NC(CNS(=O)(=O)c2ccc(Cl)cc2)c2ccccc2)c1 (configuration not stated),10µM*,-4.4,?,/,3.5
